Consider seven compounds from PubChem BioAssay (Tox21).

Assay [1] can be described thus: Nuclear factor erythroid 2-related factor 2/antioxidant responsive element (Nrf2/ARE) small molecule agonists: qHTS cell viability counter screen in human keratinocytes (AID 1919968; active = well fitted curve in the direction sought with a large enough effect in the repeat runs; an effect the other way counts as inactive or inconclusive; note: nearly all actives have a fitted effect of over 55% in size; note: potency is the fitted concentration of half-maximal effect). An outline of the steps: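 In human HaCaT keratinocytes stably expressing an ARE-driven luciferase, compound exposure lasted 23 h at 37 C under 5% CO2. Viable cells are quantified with a protease-based fluorogenic reagent (CellTiter-Fluor) read 1 h after addition.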

Assay [2] concerns the target Gonadotropin-releasing hormone receptor (Homo sapiens) (UniProt P30968). Briefly: Human gonadotropin-releasing hormone receptor (GnRHR) small molecule agonists, calcium flux assay in GnRHR-HEK293 cells (AID 1920063). Note: nearly all actives have a fitted effect of over 35% in size. An outline of the steps:
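Intracellular calcium rise is the read-out: engineered human GnRHR HEK293 cells, dye-loaded, are exposed to DMSO-dissolved compounds and fluorescence at Ex/Em 480/540 is tracked for 3 min.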
(Calcium flux is commonly read through the fluorescence of an indicator in the cells.)

Assay [3] has as its target KiSS-1 receptor (Homo sapiens) (UniProt Q969F8). Put plainly: Human kisspeptin (KISS1R) small molecule agonists, calcium flux assay in KISS1R-HEK293 cells (AID 1920064; active = well fitted curve in the direction sought with a large enough effect in the repeat runs; an effect the other way counts as inactive or inconclusive). An outline of the steps:
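Concentration-response testing used 15 concentrations in triplicate on human KISS1R-expressing HEK293 cells. Calcium-dependent fluorescence (Ex/Em 480/540) was followed kinetically for 3 min after compound transfer.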

Assay [4] in a line: G protein-coupled receptor (GPCR) small molecule agonists, calcium flux assay: HEK293 wild type cell line counter screen (AID 1920065). An outline of the steps: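 Fluorescence intensity signals activation. After overnight (18 h) culture and a 1 h calcium dye load at 37 C, compounds are added by pin tool and the plate read at 480/540 nm for 3 min in 1 s steps.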
A short description of assay [5]: p53 small molecule agonists, cell-based qHTS assay with human liver microsomes (AID 1963577). An outline of the steps:
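p53RE-bla cells, 4,000/well, compound added after 5 h, with human liver microsomes 0.5 mg/mL and NADPH 0.5 mg/mL final; 16 h at 37 C, then LiveBLAzer 2 h RT, fluorescence.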
In general terms: qHTS replaces the single test concentration by a dilution series.

The nature of assay [6]: p53 small molecule agonists, cell-based qHTS assay with rat liver microsomes (AID 1963578). In short, it runs like this: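 p53RE-bla cells, 4,000/well, pre-incubated 5 h, then given compounds plus rat liver microsomes (0.5 mg/mL final) and NADPH (0.5 mg/mL final). Incubation 16 h at 37 C; beta-lactamase reporter read by LiveBLAzer fluorescence after 2 h at room temperature.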

The nature of assay [7]: p53 small molecule agonists, cell-based qHTS assay with human liver microsomes: qHTS cell viability counter screen (AID 1963579). Note: nearly all actives have a fitted effect of over 45% in size. Note: potency is the fitted concentration of half-maximal effect. In short, it runs like this: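 p53RE-bla cells, 4,000/well, dosed 5 hours after plating, with human liver microsomes (0.5 mg/mL final) plus NADPH (0.5 mg/mL final), 16 hours at 37 C. Viability read as CellTiter-Glo luminescence after 30 min at room temperature.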

A short description of assay [8]: p53 small molecule agonists, cell-based qHTS assay with rat liver microsomes: qHTS cell viability counter screen (AID 1963580). Note: nearly all actives have a fitted effect of over 45% in size. Note: potency is the fitted concentration of half-maximal effect. In short, it runs like this: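 Counter screen for cytotoxicity under metabolic activation: rat liver microsomes and NADPH, 0.5 mg/mL final each, added with compounds to p53RE-bla HCT-116 cells; 16 h at 37 C, then ATP luminescence read.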

Assay [9] in a line: p53 small molecule agonists, cell-based qHTS assay: qHTS cell viability counter screen (AID 1963581). Note: nearly all actives have a fitted effect of over 45% in size. Note: potency is the fitted concentration of half-maximal effect. In short, it runs like this: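 Luminescence from CellTiter-Glo, reflecting ATP content, serves as the cytotoxicity measure; it is taken after the 2 h reporter substrate step in HCT-116 p53RE-bla cells dosed for 16 h at 37 C.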
The nature of assay [10]: p53 small molecule agonists, cell-based qHTS assay (AID 1963582; active = well fitted activation curve with a large enough effect in the signal ratio in the repeat runs, not every such curve was filed as active; the % refers to the signal ratio; note: potency is the fitted concentration of half-maximal effect). An outline of the steps: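 After plating, p53RE-bla cells sat 5 h in the incubator; compounds or DMSO vehicle were pinned in; a 16 h incubation at 37 C followed; FRET substrate was added and, 2 h later at RT, fluorescence was measured.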
In assay [11] the target is 5-hydroxytryptamine receptor 2A (Homo sapiens) (UniProt P28223). Put plainly: 5-hydroxytryptamine receptor 2A (HTR2A) small molecule agonists, cell-based qHTS assay (AID 1963587). Note: nearly all actives have a fitted effect of over 30% in size. An outline of the steps:
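HTR2A-CHO cells, plated 18 h at 37 C/5% CO2, dye-loaded 1 h at 37 C; compounds in DMSO added by pin tool (agonist mode). Intracellular calcium flux read as kinetic fluorescence on FDSS over 2 min at 1 s intervals.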

Assay [12] addresses Muscarinic acetylcholine receptor M1 (Homo sapiens) (UniProt P11229). Put plainly: Cholinergic receptor muscarinic 1 (CHRM1) small molecule antagonists, cell-based qHTS assay (AID 1963588). Note: nearly all actives have a fitted effect of over 40% in size. In short, it runs like this: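 Compounds were tested at 15 concentrations in three independent runs. Dye-loaded CHRM1-CHO cells were exposed 5 min at room temperature before stimulation by acetylcholine added at 50nM. Intracellular calcium was read kinetically on FDSS for 3 min.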

Assay [13] shares this target. Put plainly: Cholinergic receptor muscarinic 1 (CHRM1) small molecule agonists, cell-based qHTS assay (AID 1963589). Note: nearly all actives have a fitted effect of over 35% in size. In short, it runs like this: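 Fluorescent calcium dye reports M1 activation in stably transfected CHO cells. Compounds, 15 concentrations, added after 1 h dye loading at 37 C; kinetic reading at 1 sec intervals.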
Assay [14] is described as follows: cAMP Responsive Elements (CRE) small molecule agonists, cell-based qHTS assay (AID 1963590). In short, it runs like this:
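Compound exposure lasted 3 h at 37 C/5% CO2 in CRE-bla HEK 293T cells grown in assay medium with 10% dialyzed FBS and 25 mM HEPES. Reporter signal came from LiveBLAzer B/G FRET substrate, 2 h, room temperature.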

Assay [15] in a line: cAMP Responsive Elements (CRE) small molecule antagonists, cell-based qHTS assay (AID 1963591; active = well fitted inhibition curve with a large enough effect in the signal ratio in the repeat runs, not every such curve was filed as active; the % refers to the signal ratio). In short, it runs like this:
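Stimulation used NKH477 at a final 0.25 uM for 3 h in compound-treated CRE-bla HEK293T cells, seeded 18 h beforehand. Reporter activity was measured with LiveBLAzer B/G FRET substrate after 2 h at room temperature.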

Assay [16] concerns the target Beta-2 adrenergic receptor (Homo sapiens) (UniProt P07550). Briefly: Adrenergic beta2 receptor (ADRB2) small molecule antagonists, cell-based qHTS assay (AID 1963592). Note: series mostly up to about 92 µM; nearly all actives have a fitted effect of over 50% in size. In short, it runs like this:
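Assay format: CHO-ADRB2 cells, 18-20hr seeding at 37C/5% CO2, then compound plus 1nM isoproterenol agonist mix for 0.5hr RT. Homogeneous time-resolved fluorescence cAMP detection after 1hr, expressed as 665/615 nm ratio.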

Assay [17] shares this target. Briefly: Adrenergic beta2 receptor (ADRB2) small molecule agonists, cell-based qHTS assay (AID 1963593).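 Note: CHO cells stably overexpressing human ADRB2.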 In short, it runs like this: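 CHO cells stably over-expressing ADRB2 were plated overnight at 37C, then dosed with compounds plus a stimulation mix containing 100uM IBMX and 25uM Ro-20-1724 for 0.5hr at room temperature. cAMP was measured by HTRF competition, 1hr.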

For assay [18], the target named is D(2) dopamine receptor (Homo sapiens) (UniProt P14416). Briefly: Dopamine D2 receptor (DRD2) small molecule agonists, cell-based qHTS assay (AID 1963594). Note: nearly all actives have a fitted effect of over 35% in size. In short, it runs like this:
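HEK293 cells stably expressing DRD2 were cultured 24 h at 37 C, then given Ro20-1724 (0.1 mM final) and compounds for 10 min at room temperature. NKH477 (200nM) was then added for 30 min. cAMP was read by HTRF.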

Assay [19] shares this target. Put plainly: Dopamine D2 receptor (DRD2) small molecule antagonists, cell-based qHTS assay (AID 1963595; active = well fitted inhibition curve with a large enough effect in the signal ratio in the repeat runs, with a control signal flat; the % refers to the signal ratio). An outline of the steps:
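HEK293 cells stably expressing DRD2, preincubated with 0.1 mM Ro20-1724 and compounds 10 min, were stimulated with 200 nM NKH477 plus 12 nM quinpirole for 30 min at room temperature; cAMP measured by HTRF (665/620 nm).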

For assay [20], the target named is 5-hydroxytryptamine receptor 2A (Homo sapiens) (UniProt P28223). Put plainly: 5-hydroxytryptamine receptor 2A (HTR2A) small molecule antagonists, cell-based qHTS assay (AID 1963586). Note: nearly all actives have a fitted effect of over 45% in size. Note: potency is the fitted concentration of half-maximal effect. An outline of the steps: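 CHO cells stably expressing human HTR2A were plated for 18 h at 37 C, then loaded with calcium dye for 1 h. Compounds were preincubated 5 min at room temperature before DOI (4 nM solution) was added. Kinetic fluorescence was read for 3 min.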
5-hydroxytryptamine receptor 2A (Homo sapiens), sequence (P28223 whole entry, looked up): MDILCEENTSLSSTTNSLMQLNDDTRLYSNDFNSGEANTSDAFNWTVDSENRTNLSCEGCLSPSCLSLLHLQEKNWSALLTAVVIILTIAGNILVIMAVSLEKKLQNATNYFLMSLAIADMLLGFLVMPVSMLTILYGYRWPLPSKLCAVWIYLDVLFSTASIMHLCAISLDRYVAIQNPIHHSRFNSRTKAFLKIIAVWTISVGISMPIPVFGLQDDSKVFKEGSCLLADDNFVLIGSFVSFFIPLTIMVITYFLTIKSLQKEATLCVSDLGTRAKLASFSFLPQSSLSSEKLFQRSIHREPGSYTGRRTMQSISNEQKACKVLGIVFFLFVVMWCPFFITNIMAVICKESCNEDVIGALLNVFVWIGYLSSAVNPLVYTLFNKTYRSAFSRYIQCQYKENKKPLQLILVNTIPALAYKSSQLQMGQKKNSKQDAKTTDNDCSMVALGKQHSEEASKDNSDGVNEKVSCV

Structures are written as SMILES. A number with no mark means an inactive call. Inconclusive results are not listed. Activity calls are given as the source filed them. Unless noted, calls come from the whole dose curve.

Gonadotropin-releasing hormone receptor (Homo sapiens), sequence (P30968 whole entry, looked up): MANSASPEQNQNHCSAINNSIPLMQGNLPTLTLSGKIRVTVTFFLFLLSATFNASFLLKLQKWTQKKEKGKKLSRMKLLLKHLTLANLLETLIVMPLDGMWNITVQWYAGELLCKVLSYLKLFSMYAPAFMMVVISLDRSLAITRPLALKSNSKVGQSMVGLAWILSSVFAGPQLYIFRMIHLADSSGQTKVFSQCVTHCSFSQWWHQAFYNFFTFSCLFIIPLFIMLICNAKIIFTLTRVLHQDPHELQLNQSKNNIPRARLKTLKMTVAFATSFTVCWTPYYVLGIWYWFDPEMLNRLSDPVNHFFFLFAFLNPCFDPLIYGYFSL
KiSS-1 receptor (Homo sapiens), sequence (Q969F8 whole entry, looked up): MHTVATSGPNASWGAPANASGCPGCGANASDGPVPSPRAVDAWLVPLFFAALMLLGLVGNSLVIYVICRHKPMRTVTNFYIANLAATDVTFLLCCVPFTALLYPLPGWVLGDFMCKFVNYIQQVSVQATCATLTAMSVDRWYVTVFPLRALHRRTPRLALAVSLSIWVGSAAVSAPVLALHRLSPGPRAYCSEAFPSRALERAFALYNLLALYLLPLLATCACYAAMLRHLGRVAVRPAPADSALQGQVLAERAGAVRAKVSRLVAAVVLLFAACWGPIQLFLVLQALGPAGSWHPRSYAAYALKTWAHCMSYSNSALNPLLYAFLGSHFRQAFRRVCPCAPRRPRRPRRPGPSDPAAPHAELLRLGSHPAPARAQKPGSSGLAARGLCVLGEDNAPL
Beta-2 adrenergic receptor (Homo sapiens), sequence (P07550 whole entry, looked up): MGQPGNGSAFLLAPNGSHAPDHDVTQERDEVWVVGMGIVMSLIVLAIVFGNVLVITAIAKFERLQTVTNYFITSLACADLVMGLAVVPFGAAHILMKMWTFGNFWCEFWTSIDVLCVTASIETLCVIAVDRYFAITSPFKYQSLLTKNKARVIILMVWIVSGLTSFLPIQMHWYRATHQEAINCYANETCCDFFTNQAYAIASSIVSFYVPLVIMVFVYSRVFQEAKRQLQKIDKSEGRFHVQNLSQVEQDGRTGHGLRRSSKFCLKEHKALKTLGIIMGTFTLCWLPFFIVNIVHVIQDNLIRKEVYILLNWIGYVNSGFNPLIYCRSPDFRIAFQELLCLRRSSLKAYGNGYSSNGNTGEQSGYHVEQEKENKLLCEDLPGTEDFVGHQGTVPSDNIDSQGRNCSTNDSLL
D(2) dopamine receptor (Homo sapiens), sequence (P14416 whole entry, looked up): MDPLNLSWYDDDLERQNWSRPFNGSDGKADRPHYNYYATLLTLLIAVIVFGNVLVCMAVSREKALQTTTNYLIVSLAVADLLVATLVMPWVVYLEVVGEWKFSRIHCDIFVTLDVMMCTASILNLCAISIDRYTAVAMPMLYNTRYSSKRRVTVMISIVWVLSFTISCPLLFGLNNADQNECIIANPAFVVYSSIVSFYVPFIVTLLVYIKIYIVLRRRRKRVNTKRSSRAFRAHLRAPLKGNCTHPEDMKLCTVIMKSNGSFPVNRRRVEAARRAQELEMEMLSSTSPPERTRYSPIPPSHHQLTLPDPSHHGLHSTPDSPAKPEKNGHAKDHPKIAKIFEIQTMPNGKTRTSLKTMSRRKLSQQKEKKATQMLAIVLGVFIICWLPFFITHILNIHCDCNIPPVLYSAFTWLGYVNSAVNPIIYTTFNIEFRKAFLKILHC
Muscarinic acetylcholine receptor M1 (Homo sapiens), sequence (P11229 whole entry, looked up): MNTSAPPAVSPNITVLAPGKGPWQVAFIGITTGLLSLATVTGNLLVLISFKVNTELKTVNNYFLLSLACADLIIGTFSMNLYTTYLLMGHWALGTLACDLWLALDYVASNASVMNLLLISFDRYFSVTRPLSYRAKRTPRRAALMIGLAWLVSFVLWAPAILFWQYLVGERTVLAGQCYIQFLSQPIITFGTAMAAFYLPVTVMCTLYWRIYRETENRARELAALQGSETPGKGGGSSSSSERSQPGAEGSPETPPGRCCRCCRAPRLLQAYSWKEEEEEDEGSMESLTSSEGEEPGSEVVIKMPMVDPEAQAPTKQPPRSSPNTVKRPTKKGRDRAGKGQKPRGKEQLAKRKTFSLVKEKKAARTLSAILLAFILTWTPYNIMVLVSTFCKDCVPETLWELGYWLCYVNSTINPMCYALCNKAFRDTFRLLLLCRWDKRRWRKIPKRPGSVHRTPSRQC

For `CCc1cccc(N(C)C(N)=Nc2cccc3ccccc23)c1`, the Potency entry in assay [1], in [2], in [3], in assay [4], in assay [5] and in assay [6] was “inactive” each time. The Potency entry in assay [7], in [8], in assay [9], in assay [10], in [11] and in assay [12] was “inactive” in each case. Also, the Potency entry in assay [13], in assay [14], in assay [15], in [16], in assay [17] and in [18] was “inactive” throughout. Besides, the Potency result in [19] was “inactive”.
Consider `O=S(c1cc(Cl)cc(Cl)c1O)c1cc(Cl)cc(Cl)c1O`, for which the Potency in assay [1] is 23.7 µM (active); in assay [10] it was 17.8 µM (active). Besides, the Potency result in assay [2], in assay [3], in assay [4], in assay [5], in [6] and in assay [7] was “inactive” in each case. Further, the Potency result in assay [8], in [11], in [13], in assay [15], in [16] and in assay [18] was “inactive” each time.
As to `O=C(Nc1ccc(Oc2ccc(Cl)cc2)c(Cl)c1)c1cc(I)cc(I)c1O`, the figures for the Potency in [1] and in assay [9] were 26.6 µM (active) and 5 µM (active), respectively. In addition, the Potency result in assay [2], in assay [3], in assay [4], in [5], in assay [6] and in assay [7] was “inactive” in each case. Further, the Potency result in assay [8], in assay [20], in assay [11], in assay [12], in [13] and in [15] was “inactive” each time. Further, the Potency result in assay [16], in assay [18] and in [19] was “inactive” each time.
For `CN(C)Cc1cc(C(C)(C)C)c(O)c(C(C)(C)C)c1`, the Potency result in [1], in assay [2], in [3], in assay [4], in assay [5] and in [6] was “inactive” throughout. Also, the Potency entry in assay [7], in assay [8], in assay [10], in assay [11], in assay [12] and in assay [13] was “inactive” in each case. Moreover, the Potency result in [14], in assay [15], in assay [18] and in [19] was “inactive” each time. Also, in assay [20], the Potency was 3.75 µM (active).
In the case of `COc1ccnc2c1CCCCC2S(=O)c1nc2ccccc2[nH]1` (stereo not drawn), the Potency result in [1], in [2], in assay [3], in assay [4], in assay [5] and in [6] was “inactive” each time. The Potency result in assay [7], in [8], in assay [9], in assay [20], in assay [11] and in assay [12] was “inactive” throughout. Also, the Potency result in [13], in [14], in [15], in assay [16], in [17] and in assay [18] was “inactive” throughout. Moreover, in [19], the Potency entry was “inactive”.
Consider `CCc1cc(SCc2sc(-c3ccc(C(F)(F)F)cc3)nc2CN2CCN(c3ccc(OC)cc3)CC2)ccc1OCC(=O)O`, for which the Potency was 54.5 µM (active) in [1], 36.3 µM (active) in [7], 32.4 µM (active) in assay [8] and 12.9 µM (active) in assay [9]. The Potency result in assay [2], in assay [3], in assay [4], in assay [5], in [6] and in [13] was “inactive” throughout. Further, in assay [18], the Potency result was “inactive”.
`CN1CCN(C)CC1`: the Potency result in assay [1], in assay [2], in assay [3], in assay [4], in assay [5] and in assay [6] was “inactive” throughout. In addition, the Potency result in assay [7], in assay [8], in [9], in [10], in assay [11] and in assay [13] was “inactive” throughout. Also, the Potency entry in assay [14], in assay [15], in [16] and in assay [18] was “inactive” throughout.
